Source: the supplement of paper PMC8728848
Many of the other results were omitted from the sample, so the strongest signals are more common in it than they were.

Tests used:
Assay in all cases: glycan array binding signal (z-score within array); higher = stronger binding
Settings in all cases: glycan notation: IUPAC condensed, linker removed
GlcNAc(b1-3)Man = target: GlcNAc(b1-3)Man
Method in brief: (§1)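 Arrays were curated from the Consortium for Functional Glycomics database, 3228 in total, and kept only where the protein sequence was available. Binding is expressed as a within-array Z-score. This score was averaged across arrays of the same protein sequence at different concentrations or buffers and across linkers, and negative values can be read as non-binding.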

[1] = target: GlcNAc(b1-4)GlcNAc(b1-4)GlcNAc(b1-4)GlcNAc(b1-4)GlcNAc
Method in brief: as §1

Kdn(a2-3)Gal(b1-3)GalNAc = target: Kdn(a2-3)Gal(b1-3)GalNAc
Method in brief: as §1

[2] = target: Man(a1-3)[Man(a1-6)]Man(a1-6)[Man(a1-3)]Man
Method in brief: as §1

[3] = target: Neu5Ac(a2-3)Gal(b1-3)GlcNAc(b1-2)Man(a1-3)[Neu5Ac(a2-3)Gal(b1-3)GlcNAc(b1-2)Man(a1-6)]Man(b1-4)GlcNAc(b1-4)GlcNAc
Method in brief: as §1

[4] = target: Neu5Ac(a2-3)Gal(b1-4)GlcNAc(b1-3)Gal(b1-4)GlcNAc(b1-3)GalNAc
Method in brief: as §1

[5] = target: Neu5Ac(a2-3)Gal(b1-4)[Fuc(a1-3)]GlcNAc(b1-2)Man
Method in brief: as §1

[6] = target: Neu5Ac(a2-3)Gal(b1-4)[Fuc(a1-3)]GlcNAc(b1-3)GalNAc
Method in brief: as §1

[7] = target: Neu5Ac(a2-3)Gal6S(b1-4)GlcNAc
Method in brief: as §1

[8] = target: Neu5Ac(a2-6)Gal(b1-4)GlcNAc(b1-2)Man(a1-3)[Man(a1-6)]Man(b1-4)GlcNAc(b1-4)GlcNAc
Method in brief: as §1

[9] = target: Neu5Ac(a2-6)Gal(b1-4)GlcNAc(b1-3)Gal(b1-4)GlcNAc(b1-3)Gal(b1-4)GlcNAc
Method in brief: as §1

[10] = target: Neu5Ac(a2-6)Gal(b1-4)GlcNAc(b1-3)Gal(b1-4)[Fuc(a1-3)]GlcNAc(b1-3)Gal(b1-4)[Fuc(a1-3)]GlcNAc
Method in brief: as §1

[11] = target: Neu5Ac(a2-6)Gal(b1-4)GlcNAc(b1-6)[Gal(b1-3)]GalNAc
Method in brief: as §1

[12] = target: Neu5Ac(a2-8)Neu5Ac(a2-8)Neu5Ac(a2-3)[Gal(b1-3)GalNAc(b1-4)]Gal(b1-4)Glc
Method in brief: as §1

[13] = target: Neu5Gc(a2-3)Gal(b1-4)GlcNAc(b1-3)Gal(b1-4)GlcNAc(b1-2)Man(a1-3)[Neu5Gc(a2-3)Gal(b1-4)GlcNAc(b1-3)Gal(b1-4)GlcNAc(b1-2)Man(a1-6)]Man(b1-4)GlcNAc(b1-4)GlcNAc
Method in brief: as §1

[14] = target: Neu5Gc(b2-6)Gal(b1-4)GlcNAc
Method in brief: as §1

Fuc(a1-2)Gal(b1-3)GalNAc = target: Fuc(a1-2)Gal(b1-3)GalNAc
Method in brief: as §1

Fuc(a1-2)Gal(b1-4)Glc = target: Fuc(a1-2)Gal(b1-4)Glc
Method in brief: as §1

[15] = target: Fuc(a1-2)[Gal(a1-3)]Gal(b1-3)GlcNAc
Method in brief: as §1

[16] = target: Fuc(a1-2)[Gal(a1-4)]Gal(b1-4)GlcNAc
Method in brief: as §1

[17] = target: Fuc(a1-3)[Gal(b1-4)]GlcNAc(b1-4)Gal(b1-4)[Fuc(a1-3)]GlcNAc(b1-4)Gal(b1-4)[Fuc(a1-3)]GlcNAc
Method in brief: as §1

[18] = target: Fuc(a1-3)[Gal3S(b1-4)]Glc6S
Method in brief: as §1

Gal(a1-4)Gal(b1-4)Glc = target: Gal(a1-4)Gal(b1-4)Glc
Method in brief: as §1

Gal(b1-2)Gal = target: Gal(b1-2)Gal
Method in brief: as §1

[19] = target: Gal(b1-3)GlcNAc(b1-3)Gal(b1-4)Glc
Method in brief: as §1

[20] = target: Gal(b1-3)[Fuc(a1-4)]GlcNAc(b1-3)Gal(b1-4)[Fuc(a1-3)]GlcNAc
Method in brief: as §1

GalNAc(b1-3)Gal = target: GalNAc(b1-3)Gal
Method in brief: as §1

[21] = target: GlcNAc(b1-2)Man(a1-3)[GlcNAc(b1-2)Man(a1-6)]Man(b1-4)GlcNAc(b1-4)GlcNAc
Method in brief: as §1

GlcNAc(b1-6)GalNAc = target: GlcNAc(b1-6)GalNAc
Method in brief: as §1

Kdn(a2-3)Gal(b1-4)GlcNAc = target: Kdn(a2-3)Gal(b1-4)GlcNAc
Method in brief: as §1

[22] = target: Man(a1-2)Man(a1-3)[Man(a1-2)Man(a1-6)]Man
Method in brief: as §1

[23] = target: Neu5Ac(a2-3)Gal(b1-3)GalNAc(b1-3)Gal(a1-4)Gal(b1-4)Glc
Method in brief: as §1

[24] = target: Neu5Ac(a2-3)Gal(b1-3)GalNAc6S
Method in brief: as §1

[25] = target: Neu5Ac(a2-3)Gal(b1-4)GlcNAc(b1-6)[Neu5Ac(a2-3)Gal(b1-3)]GalNAc
Method in brief: as §1

[26] = target: Neu5Ac(a2-6)Gal(b1-4)GlcNAc(b1-2)Man(a1-3)[GlcNAc(b1-2)Man(a1-6)]Man(b1-4)GlcNAc(b1-4)GlcNAc
Method in brief: as §1

[27] = target: Neu5Ac(a2-6)Gal(b1-4)GlcNAc(b1-2)Man(a1-6)[GlcNAc(b1-2)Man(a1-3)]Man(b1-4)GlcNAc(b1-4)GlcNAc
Method in brief: as §1

[28] = target: Neu5Ac(a2-6)GalNAc(b1-4)GlcNAc
Method in brief: as §1

B1: Thrombomodulin Extracellular (Mus musculus), P15306 (protein)
chain: MLGIFFLGVLAPASLGLSALAKLQPTGSQCVEHECFALFQGPATFLDASQACQRLQGHLMTVRSSVAADVISLLLSQSSMDLGPWIGLQLPQGCDDPVHLGPLRGFQWVTGDNHTSYSRWARPNDQTAPLCGPLCVTVSTATEAAPGEPAWEEKPCETETQGFLCEFYFTASCRPLTVNTRDPEAAHISSTYNTPFGVSGADFQTLPVGSSAAVEPLGLELVCRAPPGTSEGHWAWEATGAWNCSVENGGCEYLCNRSTNEPRCLCPRDMDLQADGRSCARPVVQSCNELCEHFCVSNAEVPGSYSCMCETGYQLAADGHRCEDVDDCKQGPNPCPQLCVNTKGGFECFCYDGYELVDGECVELLDPCFGSNCEFQCQPVSPTDYRCICAPGFAPKPDEPHKCEMFCNETSCPADCDPNSPTVCECPEGFILDEGSVCTDIDECSQGECFTSECRNFPGSYECICGPDTALAGQISKDCDPIPVREDTKEEEGSGEPPVSPTPGSPTGPPSARPVHSGVLIGISIASLSLVVALLALLCHLRKKQGAARAELEYKCASSAKEVVLQHVRTDRTLQKF
Which “glycan array binding signal (z-score)” value (GlcNAc(b1-3)Man) does the source give for B1 here?
The value was 0.187.

And the “glycan array binding signal (z-score)” value [1]?
The value was 1.75.

What about the “glycan array binding signal (z-score)” value (Kdn(a2-3)Gal(b1-3)GalNAc) of the same binder?
The value was -0.442.

What about the “glycan array binding signal (z-score)” value [2] of the same binder?
The value was 2.92.

What about the “glycan array binding signal (z-score)” value [3] of the same binder?
The value was 2.55.

And the “glycan array binding signal (z-score)” value [4]?
Its value is -0.036.

And the “glycan array binding signal (z-score)” value [5]?
The value was -1.17.

What about the “glycan array binding signal (z-score)” value [6] of the same binder?
Its value is 2.09.

And the “glycan array binding signal (z-score)” value [7]?
Its value is -0.167.

What about the “glycan array binding signal (z-score)” value [8] of the same binder?
The value was 2.56.

What about the “glycan array binding signal (z-score)” value [9] of the same binder?
The value was -0.19.

And the “glycan array binding signal (z-score)” value [10]?
The value was -0.473.

What about the “glycan array binding signal (z-score)” value [11] of the same binder?
Its value is -1.23.

And the “glycan array binding signal (z-score)” value [12]?
Its value is 2.49.

And the “glycan array binding signal (z-score)” value [13]?
Its value is 1.29.

What about the “glycan array binding signal (z-score)” value [14] of the same binder?
The value was -0.009.

B2: LSECtin (Homo sapiens), Q6UXB4 (protein)
chain: MEQESALRELRERVTQGLAEAGRGREDVRTELFRALEAVRLQNNSCEPCPTSWLSFEGSCYFFSVPKTTWAAAQDHCADASAHLVIVGGLDEQGFLTRNTRGRGYWLGLRAVRHLGKVQGYQWVDGVSLSFSHWNQGEPNDAWGRENCVMMLHTGLWNDAPCDSEKDGWICEKKAQLLTPPSALEPRPLQHVVSWGLLTSLAPGADCQRVFSSSSTAAESQKHLAQHSPVQPSAWALGPPCRPHPNSTHADPT
How did the “glycan array binding signal (z-score)” value (Fuc(a1-2)Gal(b1-3)GalNAc) turn out when B2 was run?
The value was -0.303.

What about the “glycan array binding signal (z-score)” value (Fuc(a1-2)Gal(b1-4)Glc) of the same binder?
Its value is 3.15.

What about the “glycan array binding signal (z-score)” value [15] of the same binder?
The value was -0.278.

And the “glycan array binding signal (z-score)” value [16]?
Its value is 2.9.

And the “glycan array binding signal (z-score)” value [17]?
Its value is -0.279.

And the “glycan array binding signal (z-score)” value [18]?
Its value is 0.092.

What about the “glycan array binding signal (z-score)” value (Gal(a1-4)Gal(b1-4)Glc) of the same binder?
The value was -0.309.

What about the “glycan array binding signal (z-score)” value (Gal(b1-2)Gal) of the same binder?
The value was -0.302.

What about the “glycan array binding signal (z-score)” value [19] of the same binder?
Its value is -0.295.

And the “glycan array binding signal (z-score)” value [20]?
Its value is -0.241.

And the “glycan array binding signal (z-score)” value (GalNAc(b1-3)Gal)?
The value was -0.287.

What about the “glycan array binding signal (z-score)” value [21] of the same binder?
The value was 5.09.

What about the “glycan array binding signal (z-score)” value (GlcNAc(b1-3)Man) of the same binder?
The value was 0.057.

What about the “glycan array binding signal (z-score)” value (GlcNAc(b1-6)GalNAc) of the same binder?
The value was -0.174.

And the “glycan array binding signal (z-score)” value (Kdn(a2-3)Gal(b1-4)GlcNAc)?
The value was -0.308.

What about the “glycan array binding signal (z-score)” value [22] of the same binder?
Its value is 0.406.

And the “glycan array binding signal (z-score)” value [23]?
The value was -0.275.

And the “glycan array binding signal (z-score)” value [24]?
The value was -0.307.

What about the “glycan array binding signal (z-score)” value [25] of the same binder?
Its value is -0.297.

And the “glycan array binding signal (z-score)” value [26]?
The value was 5.63.

And the “glycan array binding signal (z-score)” value [27]?
The value was 5.21.

And the “glycan array binding signal (z-score)” value [28]?
The value was -0.301.
